Experimental data from PubChem BioAssay (Tox21).
Inconclusive results are not listed. The source made the active and inactive calls. Unless noted, calls follow the shape of the dose curve; as a rule, active = well fitted curve in the direction sought with a large enough effect in the repeat runs; inconclusive = weak or mixed curves; inactive = no such curve, though single readings can be large; an effect the other way counts as inactive or inconclusive. Where a SMILES comes first, the peptide text is derived from it.

Key:
[1] = qHTS assay to identify small molecule antagonists of the TGF-beta/Smad signaling pathway - cell viability counter screen (AID 1346824); also: nearly all actives have a fitted effect of over 50% in size
Method in brief: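 Cytotoxicity counter-screen run in the same wells as the beta-lactamase Smad reporter read: CellTiter-Glo luminescence after 30 min at room temperature. HEK 293T SBE-bla cells had 5 hr compound exposure at 37 C with TGF-beta1 (0.25 ng/mL stock).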

[2] = qHTS assay to identify small molecule agonists of the TGF-beta/Smad signaling pathway (AID 1346859; active = well fitted activation curve with a large enough effect in the signal ratio in the repeat runs, not every such curve was filed as active; the % refers to the signal ratio; also: series mostly up to about 77 µM)
Method in brief: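 Screening used HEK 293T SBE-bla cells at 4,000/well. Test agents: 5 hr, 37 C. Detection: FRET substrate, 2 hr RT, then excitation 405 nm with emissions at 460 and 530 nm.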

[3] = target: Thyrotropin-releasing hormone receptor (Homo sapiens) (UniProt P34981); assay: qHTS assay to identify small molecule antagonists of the thyrotropin-releasing hormone receptor (TRHR) signaling pathway (AID 1346877; active = well fitted inhibition curve with a large enough effect in the repeat runs, not every such curve was filed as active; also: series mostly up to about 51 µM)
Method in brief: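 Calcium signal in dye-loaded TRHR/HEK293 cells; compounds added 5 min before TRH (1 nM final); fluorescence monitored 3 min at 1 s steps.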

[4] = target: Thyrotropin-releasing hormone receptor (Homo sapiens) (UniProt P34981); assay: qHTS assay to identify small molecule agonists of the thyrotropin-releasing hormone receptor (TRHR) signaling pathway (AID 1346891; calls by dose curve; also: series mostly up to about 58 µM)
Method in brief: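 Readout was intracellular calcium fluorescence in TRHR-Hek293 cells. Cells were incubated 18 h, dye-loaded 2 h at 37 °C, and treated with compound in agonist mode.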

[5] = Human pregnane X receptor (PXR) small molecule agonists, qHTS cell viability counter screen (AID 1346977); also: nearly all actives have a fitted effect of over 50% in size
Method in brief: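 In each well, the PXR reporter HepG2 line was checked for viability: CellTiter-Fluor reagent added 23hr post-dosing, fluorescence read after 1hr incubation at 37C.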

[6] = Caspase-3/7 induction in HepG2 cells by small molecules, qHTS assay (AID 1346978); also: nearly all actives have a fitted effect of over 15% in size
Method in brief: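 Caspase-3/7 induction was measured by Caspase-Glo 3/7 luminescence (30 min, room temperature) after a 17 hr compound exposure of wild-type HepG2 cells seeded at 2,000 per well and pre-incubated 5 hr.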

[7] = Caspase-3/7 induction in CHO-K1 cells by small molecules, qHTS cell viability counter screen (AID 1346979); also: nearly all actives have a fitted effect of over 35% in size
Method in brief: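 Following a 5hr settling period, CHO-K1 cells at 1,500 per well received DMSO-dissolved compounds. Cell viability was quantified 16hr later by CellTiter-Fluor fluorescence, measured after 1hr with reagent at 37C.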

[8] = Caspase-3/7 induction in CHO-K1 cells by small molecules, qHTS assay (AID 1346980); also: nearly all actives have a fitted effect of over 15% in size
Method in brief: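 Luminescent Caspase-Glo 3/7 read (30min, room temperature) quantified apoptosis induction. Cells were wild-type CHO-K1, treated with compound for 17hr at 37 C and 5% CO2.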

[9] = Caspase-3/7 induction in HepG2 cells by small molecules, qHTS cell viability counter screen (AID 1346981); also: series mostly up to about 92 µM; nearly all actives have a fitted effect of over 30% in size
Method in brief: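 After a 5-hr attachment period at 37 C and 5% CO2, wild-type HepG2 cells received compounds in DMSO. Sixteen hours later CellTiter-Fluor was dispensed and the fluorescent signal quantified after a further hour.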

[10] = qHTS assay to identify small molecule agonists of the TGF-beta/Smad signaling pathway - cell viability counter screen (AID 1346829); also: top concentration of the series differs between compounds; nearly all actives have a fitted effect of over 45% in size
Method in brief: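 Compound-treated SBE-bla HEK 293T cells (5 hr, 37 C) were assessed for viability with CellTiter-Glo in parallel with the reporter read.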
% is scaled to controls: 0 for no effect and ±100 for the full control effect.

Thyrotropin-releasing hormone receptor (Homo sapiens), sequence (P34981 whole entry, looked up): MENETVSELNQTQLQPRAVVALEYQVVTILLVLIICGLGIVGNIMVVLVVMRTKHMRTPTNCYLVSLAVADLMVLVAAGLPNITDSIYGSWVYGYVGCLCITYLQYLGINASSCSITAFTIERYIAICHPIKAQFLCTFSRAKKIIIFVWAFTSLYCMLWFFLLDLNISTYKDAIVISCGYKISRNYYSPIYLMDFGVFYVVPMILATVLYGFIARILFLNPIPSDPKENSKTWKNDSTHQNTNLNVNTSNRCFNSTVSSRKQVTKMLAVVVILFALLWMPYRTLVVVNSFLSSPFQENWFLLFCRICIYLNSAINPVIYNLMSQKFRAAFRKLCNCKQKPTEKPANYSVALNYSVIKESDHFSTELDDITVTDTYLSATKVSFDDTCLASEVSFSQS

Cc1ccc(C(C)NC(=O)[C@@H](NC(=O)OC(C)C)C(C)C)cc1 (stereo not given in full)
inactive: outcome [1] | outcome [2] | outcome [3] | outcome [4] | outcome [5] | outcome [6] | Potency [7] | outcome [8] | outcome [9]

O=[N+]([O-])c1c(Cl)cc(Cl)cc1Cl
inactive: outcome [1] | outcome [2] | outcome [3] | outcome [4] | outcome [5] | outcome [6] | Potency [7] | outcome [8] | outcome [9]

O=C(CCCl)NCCc1ccccc1
inactive: outcome [1] | outcome [2] | outcome [3] | outcome [4] | outcome [5] | outcome [6] | outcome [8] | outcome [9]

O=C(NCN1CCOCC1)c1cnccn1
inactive: outcome [1] | outcome [2] | outcome [3] | outcome [4] | outcome [6] | Potency [7] | outcome [8] | outcome [9]

CC(S)C(C)S (stereo not given)
inactive: outcome [10] | outcome [2] | outcome [3] | outcome [4] | outcome [5] | outcome [6] | Potency [7] | outcome [8] | outcome [9]

CO/N=C(/C(=O)N[C@@H]1C(=O)N2C(C(=O)[O-])=C(C[n+]3ccn4ncccc43)CS[C@H]12)c1nsc(N)n1
inactive: outcome [1] | outcome [2] | outcome [5] | outcome [6] | Potency [7] | outcome [8] | outcome [9]

CC(C)(CO)C(O)C(=O)NCCCO (stereo not given)
inactive: outcome [1] | outcome [2] | outcome [5] | outcome [6] | outcome [8] | outcome [9]

CN(C)CCOC(=O)C(c1ccccc1)C1(O)CCCC1 (stereo not given)
inactive: outcome [1] | outcome [2] | outcome [3] | outcome [4] | outcome [5] | outcome [6] | Potency [7] | outcome [8] | outcome [9]

CC(N)CCCC(C)(C)O (stereo not given)
inactive: outcome [1] | outcome [2] | outcome [6] | outcome [8] | outcome [9]

Cc1cc(-c2ccccc2)nnc1NCCN1CCOCC1
inactive: outcome [1] | outcome [2] | outcome [6] | Potency [7] | outcome [8] | outcome [9]

OC1OCCOC1O (stereo not given)
inactive: outcome [1] | outcome [2] | outcome [3] | outcome [4] | outcome [5] | outcome [6] | Potency [7] | outcome [8] | outcome [9]

COc1c2occc2c(OC)c2c(=O)cc(C)oc12
inactive: outcome [1] | outcome [2] | outcome [5] | outcome [6] | Potency [7] | outcome [8] | outcome [9]

C=C(C)C1CC=C(C)C(=O)C1 (stereo not given)
inactive: outcome [1] | outcome [2] | outcome [5] | outcome [6] | Potency [7] | outcome [8] | outcome [9]

C=CC(=O)OCC1CCCO1 (stereo not given)
inactive: outcome [1] | outcome [2] | outcome [3] | outcome [4] | outcome [5] | outcome [6] | Potency [7] | outcome [8] | outcome [9]

CN(C)C(C)(C)CO
inactive: outcome [10] | outcome [2] | outcome [3] | outcome [4] | outcome [5] | outcome [6] | Potency [7] | outcome [8] | outcome [9]

C=CCCCCCCCC
inactive: outcome [1] | outcome [2] | outcome [3] | outcome [4] | outcome [6] | outcome [8] | outcome [9]

CNCCS(=O)(=O)O
inactive: outcome [1] | outcome [2] | outcome [3] | outcome [4] | outcome [5] | outcome [6] | Potency [7] | outcome [8] | outcome [9]

CC(=O)N[C@@H](CO)C(=O)N[C@@H](CC(=O)O)C(=O)N[C@@H](CCCCN)C(=O)N1CCC[C@H]1C(=O)O (Ac-SDKP-OH)
inactive: outcome [1] | outcome [2] | outcome [3] | outcome [4] | outcome [5] | outcome [6] | Potency [7] | outcome [8] | outcome [9]

CC(CO)(CO)CO
inactive: outcome [1] | outcome [2] | outcome [3] | outcome [4] | outcome [5] | outcome [6] | Potency [7] | outcome [8] | outcome [9]

CCC(C(=O)OCCN1CCOC(c2ccccc2)C1C)c1ccccc1 (stereo not given)
inactive: outcome [1] | outcome [2] | outcome [3] | outcome [4] | outcome [5] | outcome [6] | outcome [8] | outcome [9]

CCCC(=O)OCCC(C)CCC=C(C)C (stereo not given)
inactive: outcome [1] | outcome [2] | outcome [3] | outcome [4] | outcome [6] | Potency [7] | outcome [8] | outcome [9]

NCCOCCN
inactive: outcome [1] | outcome [2] | outcome [3] | outcome [4] | outcome [6] | Potency [7] | outcome [8] | outcome [9]

CCOCCOCC
inactive: outcome [1] | outcome [2] | outcome [5] | outcome [6] | Potency [7] | outcome [8] | outcome [9]

CCn1cc(C(=O)O)c(=O)c2cnc(N3CCCC3)nc21
inactive: viability change, negative = cytotoxic [1] 10.1% [at 6.97 µM] | activation [2] -0.108% [at 6.97 µM] | activity, negative = inhibition [3] 1.25% [at 4.65 µM] | activation [4] -0.507% [at 5.23 µM] | activity change, negative = cytotoxicity [5] -1.63% [at 8.39 µM] | caspase activation [6] 1.75% [at 8.39 µM] | activity change, negative = cytotoxicity [7] 1.69% [at 8.39 µM] | caspase-3/7 activation [8] 1.6% [at 8.39 µM] | activity change, negative = cytotoxicity [9] -1.49% [at 8.39 µM]

O=C1CCC(=O)N1Cl
inactive: outcome [1] | outcome [2] | outcome [5] | outcome [6] | outcome [8] | outcome [9]

CCOC(=O)CC1(C)OCC(C)O1 (stereo not given)
inactive: outcome [1] | outcome [2] | outcome [3] | outcome [4] | outcome [6] | Potency [7] | outcome [8] | outcome [9]
